Results reported in PubChem BioAssay (NCATS).
Inconclusive results are not listed. Entries that show only a call come without a potency. Activity calls are given as the source filed them. Calls come from the whole dose curve; as a rule, active = well fitted inhibition curve with a large enough effect; inconclusive = small, poorly fitted or top-dose-only effect; inactive = no such curve, though single readings can be large or run the other way.

target: Cytochrome P450 3A4 (Homo sapiens) (UniProt P08684); assay: qHTS Assay for Inhibitors and Substrates of Cytochrome P450 3A4 (AID 884); conditions: recombinant CYP3A4, Luciferin-PPXE luminescence; series mostly up to 57.1 µM; note: nearly all actives have a fitted effect of over 50% in size
How it was run: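 20 nM human CYP3A4 with 25 uM Luciferin-PPXE (at KM) in 200 mM KPO4, preincubated 10 min with compound; NADPH regeneration started a 60 min RT reaction. Luciferin detected by luminescence, normalized to 57 uM ketoconazole as full inhibition.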
Potency is the fitted concentration of half-maximal effect.

Chain of Cytochrome P450 3A4 (Homo sapiens) (P08684 whole entry, looked up): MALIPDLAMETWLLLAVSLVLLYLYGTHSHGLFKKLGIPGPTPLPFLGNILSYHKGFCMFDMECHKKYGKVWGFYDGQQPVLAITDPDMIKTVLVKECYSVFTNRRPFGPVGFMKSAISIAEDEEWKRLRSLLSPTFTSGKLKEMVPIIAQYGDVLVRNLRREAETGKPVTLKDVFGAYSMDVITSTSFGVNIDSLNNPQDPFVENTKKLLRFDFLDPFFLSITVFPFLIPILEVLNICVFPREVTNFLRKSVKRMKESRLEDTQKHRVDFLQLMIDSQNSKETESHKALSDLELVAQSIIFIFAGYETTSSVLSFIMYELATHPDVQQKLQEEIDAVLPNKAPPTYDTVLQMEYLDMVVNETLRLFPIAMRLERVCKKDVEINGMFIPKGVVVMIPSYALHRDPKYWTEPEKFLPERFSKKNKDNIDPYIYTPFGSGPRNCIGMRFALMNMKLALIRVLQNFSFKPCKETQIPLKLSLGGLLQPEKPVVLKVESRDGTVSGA

Structure (SMILES) | Potency
CC(CO)NC(=O)C1C=C2c3cccc4[nH]cc(c34)C[C@H]2N(C)C1 (stereo not given in full) | inactive
NCC(N)C(=O)c1ccccc1 (stereo not given) | inactive
C[C@@]12C=CC(=O)C=C1CCC1C2CC[C@]2(C)C(=O)CCC12 (stereo not given in full) | inactive
CC(=O)OCC1=C(C(=O)O)N2C(=O)C(NC(=O)CCCC(N)C(=O)O)C2SC1 (stereo not given) | inactive
COC(=O)/C(C)=C\CC12OC(C)(C)C3CC(C=C4C(=O)c5c(OC)c6c(c(CC=C(C)C)c5OC431)OC(C)(CCC=C(C)C)C=C6)C2=O (stereo not given) | 3.16 µM (active)
C[C@H]1O[C@H](O[C@H]2[C@H](O)[C@@H](O)[C@@H](O)[C@H](O)[C@@H]2O)[C@@H](N)C[C@@H]1NC(=N)C(=O)O | inactive
CN(CCC(N)CC(=O)NC1C=CC(n2ccc(N)nc2=O)OC1C(=O)O)C(=N)N (stereo not given) | 0.199 µM (active)
COc1ccc(C2Oc3c(I)c(OC)cc(OC)c3CC2O)cc1OC (stereo not given) | 3.16 µM (active)
NC1C[C@H]1c1ccccc1 (stereo not given in full) | inactive
N#Cc1c(Cl)c(Cl)c(Cl)c(C#N)c1Cl | 3.16 µM (active)
